Measurements: PubChem BioAssay (NCATS)
Results filed as inconclusive are left out. Calls of active or inactive are those of the source. Calls come from the whole dose curve; as a rule, active = well fitted cell-killing curve with a large enough effect; inconclusive = small, poorly fitted or top-dose-only effect, or effect the other way; inactive = no such curve, though single readings can be large or run the other way.

Assays:
[1] = Quantitative High-Throughput drug screen in 47 multiple myeloma cell lines against the NCATS MIPE library collection: L363_DSMZ cell viability assay (AID 1918984); note: nearly all actives have a fitted effect of over 40% in size
Method in brief: (§1)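 Inhibition of viability over 48 h was scored by ATP content (CellTiter-Glo) in 500-cell wells. Zero and full viability were defined by media-only and DMSO-only wells.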

[2] = Quantitative High-Throughput drug screen in 47 multiple myeloma cell lines against the NCATS MIPE library collection: OCIMY7_PLB cell viability assay (AID 1918987); note: nearly all actives have a fitted effect of over 65% in size
Method in brief: as §1

[3] = Quantitative High-Throughput drug screen in 47 multiple myeloma cell lines against the NCATS MIPE library collection: OPM1_PLB cell viability assay (AID 1918989); note: nearly all actives have a fitted effect of over 40% in size
Method in brief: as §1

[4] = Quantitative High-Throughput drug screen in 47 multiple myeloma cell lines against the NCATS MIPE library collection: XG6_PLB cell viability assay (AID 1919865); note: nearly all actives have a fitted effect of over 40% in size
Method in brief: as §1

[5] = Quantitative High-Throughput drug screen in 47 multiple myeloma cell lines against the NCATS MIPE library collection: KMS34_JCRB cell viability assay (AID 1918985); note: nearly all actives have a fitted effect of over 40% in size
Method in brief: as §1

[6] = Quantitative High-Throughput drug screen in 47 multiple myeloma cell lines against the NCATS MIPE library collection: OCIMY5_PLB cell viability assay (AID 1918988); note: nearly all actives have a fitted effect of over 65% in size
Method in brief: as §1

[7] = Quantitative High-Throughput drug screen in 47 multiple myeloma cell lines against the NCATS MIPE library collection: SKMM1_PLB cell viability assay (AID 1919863); conditions: SKMM1 myeloma viability, CellTiter-Glo ATP, 48 h; viability: stronger effect = lower value; note: nearly all actives have a fitted effect of over 35% in size
Method in brief: as §1

[8] = Quantitative High-Throughput drug screen in 47 multiple myeloma cell lines against the NCATS MIPE library collection: U266_ATCC cell viability assay (AID 1919864); note: nearly all actives have a fitted effect of over 35% in size
Method in brief: as §1

[9] = Quantitative High-Throughput drug screen in 47 multiple myeloma cell lines against the NCATS MIPE library collection: KMS28PE_JCRB cell viability assay (AID 1918983); note: nearly all actives have a fitted effect of over 35% in size
Method in brief: as §1

Measured: Potency
Potency is the fitted concentration of half-maximal effect.

COc1cc(C(C)C)c2c(c1)S(=O)(=O)N(COc1cc(=O)n3cccc(OCCN4CCCCC4)c3n1)C2=O
active: [1] 18.7 µM | [2] 11.8 µM | [3] 23.5 µM | [4] 0.833 µM

Cc1cnc(Nc2ccc(F)cc2Cl)nc1-c1c[nH]c(C(=O)N[C@H](CO)c2cccc(Cl)c2)c1
active: [1] 1.32 µM | [5] 23.5 µM | [2] 4.69 µM | [6] 18.7 µM | [3] 20.9 µM | [7] 20.9 µM | [8] 20.9 µM | [4] 3.72 µM

Nc1ccn([C@@H]2O[C@H](CO)[C@H](O)C2(F)F)c(=O)n1
active: [9] 0.469 µM | [2] 0.001 µM | [7] 0.0264 µM | [8] 14.8 µM | [4] 0.0743 µM
